Inconclusive results are not listed. Calls of active or inactive are those of the source. Calls follow the shape of the dose curve; as a rule, active = well fitted cell-killing curve with a large enough effect; inconclusive = small, poorly fitted or top-dose-only effect, or effect the other way; inactive = flat fitted curve, though single readings scatter. Where a SMILES comes first, the peptide text is derived from it. The star is where a group is joined. AMC = Cc1cc(=O)oc2cc(N*)ccc12; Cbz = O=C(OCc1ccccc1)*
Experiments:
Assay in all cases: Primary qHTS to identify gynecologic anti-cancer compounds using libraries of approved drugs and bioactive compounds (AID 1345084); also: nearly all actives have a fitted effect of over 55% in size
[1] = system: C33A; conditions: Gynecologic cancer cell panel viability, ATPlite luminescence, 48 h; series mostly up to 57.5 µM
Summary of the method: (§1)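 48 h compound exposure at 37 C, 5% CO2; five-point qHTS. ATPlite luminescence readout of cell ATP.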

[2] = system: CAOV3; conditions: Gynecologic cancer cell panel viability, ATPlite luminescence, 48 h; series mostly up to 57.5 µM
Summary of the method: as §1

[3] = system: CASKI; conditions: Gynecologic cancer cell panel viability, ATPlite luminescence, 48 h; series mostly up to 57.5 µM
Summary of the method: as §1

[4] = system: Es-2; conditions: Gynecologic cancer cell panel viability, ATPlite luminescence, 48 h; series mostly up to 57.5 µM
Summary of the method: as §1

[5] = system: HeLa; conditions: Gynecologic cancer cell panel viability, ATPlite luminescence, 48 h; series mostly up to 57.5 µM
Summary of the method: as §1

[6] = system: Hek293T; conditions: Gynecologic cancer cell panel viability, ATPlite luminescence, 48 h, control line for the selectivity index; series mostly up to 57.5 µM
Summary of the method: as §1

[7] = system: JEG-3; conditions: Gynecologic cancer cell panel viability, ATPlite luminescence, 48 h; series mostly up to 57.5 µM
Summary of the method: as §1

[8] = system: OV90; conditions: Gynecologic cancer cell panel viability, ATPlite luminescence, 48 h; series mostly up to 57.5 µM
Summary of the method: as §1

[9] = system: PA-1; conditions: Gynecologic cancer cell panel viability, ATPlite luminescence, 48 h; series mostly up to 57.5 µM
Summary of the method: as §1

[10] = system: SKOV3; conditions: Gynecologic cancer cell panel viability, ATPlite luminescence, 48 h; series mostly up to 57.5 µM
Summary of the method: as §1

[11] = system: Tov-21-G; conditions: Gynecologic cancer cell panel viability, ATPlite luminescence, 48 h; series mostly up to 57.5 µM
Summary of the method: as §1

[12] = system: Tov112D; conditions: Gynecologic cancer cell panel viability, ATPlite luminescence, 48 h; series mostly up to 57.5 µM
Summary of the method: as §1
% is scaled to controls: 0 for no effect and ±100 for the full control effect.

Cc1c(O)cc2c(c1O)COC1(O)CCCOC21 (stereo not drawn)
inactive: Potency [1] | Potency [2] | outcome [3] | Potency [4] | Potency [5] | Potency [6] | Potency [7] | Potency [8] | Potency [9] | Potency [10] | Potency [11] | Potency [12]

N=C(N)c1ccc2nc(-c3cc(CC(=O)NC(CC(=O)O)C(=O)O)cc(-c4cc(S(N)(=O)=O)ccc4O)c3O)[nH]c2c1 (stereo not drawn)
inactive: Potency [1] | Potency [2] | outcome [3] | Potency [4] | Potency [5] | Potency [6] | Potency [7] | Potency [8] | Potency [9] | Potency [10] | Potency [11] | Potency [12]

O=C(O)CC1CCC(c2ccc(NC(=O)c3nnc(Nc4ccc(F)c(F)c4)o3)cc2)CC1 (stereo not drawn)
inactive: Potency [1] | Potency [2] | outcome [3] | Potency [4] | Potency [5] | Potency [6] | Potency [7] | Potency [8] | Potency [9] | Potency [10] | Potency [11] | Potency [12]

CC(=O)O[C@H]1C[C@@H](O)C(C)(C)C2C[C@@H](OC(C)=O)[C@@]3(C)C4=CCC(C(CO)CC(O)C5OC5(C)C)[C@]4(C)CCC3[C@]21C (stereo partly drawn)
inactive: Potency [1] | Potency [2] | outcome [3] | Potency [4] | Potency [5] | Potency [6] | Potency [7] | Potency [8] | Potency [9] | Potency [10] | Potency [11] | Potency [12]

COC(=O)C(CC1CCCC1)c1ccc(S(C)(=O)=O)cc1 (stereo not drawn)
inactive: Potency [1] | Potency [2] | outcome [3] | Potency [4] | Potency [5] | Potency [6] | Potency [7] | Potency [8] | Potency [9] | Potency [10] | Potency [11] | Potency [12]

COc1cc(-c2ccc(O)cc2)c(OC)c(O)c1C1=CC(=O)OC1CC(=O)O (stereo not drawn)
inactive: Potency [1] | Potency [2] | outcome [3] | Potency [4] | Potency [5] | Potency [6] | Potency [7] | Potency [8] | Potency [9] | Potency [10] | Potency [11] | Potency [12]

CC1(C)CC[C@]2(C(=O)O[C@@H]3O[C@H](CO[C@@H]4O[C@H](CO)[C@@H](O)[C@H](O)[C@H]4O)[C@@H](O)[C@H](O[C@@H]4O[C@H](CO)[C@@H](O)[C@H](O)[C@H]4O)[C@H]3O)CC[C@]3(C)C(=CCC4[C@@]5(C)CC[C@H](O[C@@H]6OC[C@@H](O)[C@H](O)[C@H]6O)[C@@](C)(C(=O)O)C5CC[C@]43C)[C@@H]2C1 (stereo partly drawn)
inactive: activity change, negative = cytotoxicity [1] 0.217% [at 11.6 µM] | activity change, negative = cytotoxicity [2] 15.5% [at 11.6 µM] | activity change, negative = cytotoxicity [3] 9.7% [at 11.6 µM] | activity change, negative = cytotoxicity [4] -1.43% [at 11.6 µM] | activity change, negative = cytotoxicity [5] 13.2% [at 11.6 µM] | activity change, negative = cytotoxicity [6] 2.76% [at 11.6 µM] | activity change, negative = cytotoxicity [7] 2.05% [at 11.6 µM] | activity change, negative = cytotoxicity [8] 1.75% [at 11.6 µM] | activity change, negative = cytotoxicity [9] 0.621% [at 11.6 µM] | activity change, negative = cytotoxicity [10] 10.7% [at 11.6 µM] | activity change, negative = cytotoxicity [11] 10.6% [at 11.6 µM] | activity change, negative = cytotoxicity [12] 3.57% [at 11.6 µM]

CC(C)c1ccc2c(c1)C(=O)CC1C(C)(C(=O)O)CCCC21C (stereo not drawn)
inactive: Potency [1] | Potency [2] | outcome [3] | Potency [4] | Potency [5] | Potency [6] | Potency [7] | Potency [8] | Potency [9] | Potency [10] | Potency [11] | Potency [12]

COc1cc(/C=C/C(=O)OC[C@H]2O[C@@H](OC3CC(C)=C(C(=O)O)C(C)(C)C3)[C@H](O)[C@@H](O)[C@@H]2O)cc(OC)c1O (stereo partly drawn)
inactive: Potency [1] | Potency [2] | outcome [3] | Potency [4] | Potency [5] | Potency [6] | Potency [7] | Potency [8] | Potency [9] | Potency [10] | Potency [11] | Potency [12]

CCC1OC(=O)C(C)CC(C)C(=O)/C(C)=C/C(C)C(=O)/C=C/C1(C)O (stereo not drawn)
inactive: Potency [1] | Potency [2] | outcome [3] | Potency [4] | Potency [5] | Potency [6] | Potency [7] | Potency [8] | Potency [9] | Potency [10] | Potency [11] | Potency [12]

Cc1cc(=O)oc2cc(NC(=O)[C@H](CCC(=O)O)NC(=O)[C@H](CC(C)C)NC(=O)[C@H](CC(C)C)NC(=O)OCc3ccccc3)ccc12 (Cbz-Leu-Leu-Glu-{AMC})
inactive: Potency [1] | Potency [2] | outcome [3] | Potency [4] | Potency [5] | Potency [6] | Potency [7] | Potency [8] | Potency [9] | Potency [10] | Potency [11] | Potency [12]

COC(=O)[C@]1(C)CCC[C@@]2(C)[C@@H]3CC[C@@H]4C[C@@]3(CC[C@@H]21)C[C@H]4C(=O)O
inactive: Potency [1] | Potency [2] | outcome [3] | Potency [4] | Potency [5] | Potency [6] | Potency [7] | Potency [8] | Potency [9] | Potency [10] | Potency [11] | Potency [12]

CCc1nnc(NS(=O)(=O)c2ccc(NC(=S)NC(=O)/C=C/c3ccc(F)cc3)cc2)s1
inactive: Potency [1] | Potency [2] | outcome [3] | Potency [4] | Potency [5] | Potency [6] | Potency [7] | Potency [8] | Potency [9] | Potency [10] | Potency [11] | Potency [12]

C=C1CC[C@@]2(OC1)O[C@H]1CC3C4CC=C5C[C@@H](O[C@@H]6O[C@@H](C)[C@H](O)[C@@H](O)[C@H]6O)C[C@@H](O[C@@H]6O[C@H](C)[C@H](O)[C@H](O)[C@H]6O[C@@H]6O[C@@H](C)[C@H](O)[C@@H](O)[C@H]6O)[C@]5(C)C4CC[C@]3(C)[C@H]1[C@@H]2C (stereo partly drawn)
inactive: activity change, negative = cytotoxicity [1] 1.56% [at 11.6 µM] | activity change, negative = cytotoxicity [2] 10.5% [at 11.6 µM] | activity change, negative = cytotoxicity [3] -15.2% [at 11.6 µM] | activity change, negative = cytotoxicity [4] 20.8% [at 11.6 µM] | activity change, negative = cytotoxicity [5] 18.7% [at 11.6 µM] | activity change, negative = cytotoxicity [6] 5.62% [at 11.6 µM] | activity change, negative = cytotoxicity [7] -4.67% [at 11.6 µM] | activity change, negative = cytotoxicity [8] -12.6% [at 11.6 µM] | activity change, negative = cytotoxicity [9] -0.609% [at 11.6 µM] | activity change, negative = cytotoxicity [10] -7.76% [at 11.6 µM] | activity change, negative = cytotoxicity [11] -15.7% [at 11.6 µM] | activity change, negative = cytotoxicity [12] 1.88% [at 11.6 µM]
